Assay results taken from PubChem BioAssay AID1159580 (chemical genetic matrix, 2015).
Out of some 5,500 compounds screened, about 2,000 (36%) were called active. Another 18% or so got no clear call; they are omitted. The list shows a part of the results. Values without a mark were called inactive. Rule as the data show it: active = normalized growth mostly below about 0.91 (no sharp cut-off); inconclusive = no clear call, values can overlap the other calls; inactive = mostly above about 0.92.

Test: chemical genetic growth profiling, strain panel (AID 1159580);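 also: tested at 20 µM; growth read once vehicle control cultures reached saturation at 30 °C; 1 = growth at the plate median or of vehicle wells; lower values mean less growth of the strain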
Conditions: growth OD

## NC(C(=O)O)C(O)C(=O)O (stereo not drawn)
S. cerevisiae deletion strains, locus YJR066W, strain TOR1, stronger effect = lower value
  normalized growth: 0.994
S. cerevisiae deletion strains, locus YJR075W, strain HOC1, stronger effect = lower value
  normalized growth: 1.01
S. cerevisiae deletion strains, locus YKL009W, strain mrt4, stronger effect = lower value
  normalized growth: 1.02
S. cerevisiae deletion strains, locus YKL068W, stronger effect = lower value
  normalized growth: 1.01
S. cerevisiae deletion strains, locus YKL085W, strain MDH1 (second series), stronger effect = lower value
  normalized growth: 0.999
S. cerevisiae deletion strains, locus YKL085W, strain MDH1, stronger effect = lower value
  normalized growth: 0.999
S. cerevisiae deletion strains, locus YKL160W, strain elf1, stronger effect = lower value
  normalized growth: 0.974
S. cerevisiae deletion strains, locus YKR001C, strain vps1, stronger effect = lower value
  normalized growth: 1.02
S. cerevisiae deletion strains, locus YKR026C, strain gcn3, stronger effect = lower value
  normalized growth: 0.997
S. cerevisiae deletion strains, locus YKR091W, strain srl3, stronger effect = lower value
  normalized growth: 0.984
S. cerevisiae deletion strains, locus YLL001W, strain dnm1, stronger effect = lower value
  normalized growth: 0.987
S. cerevisiae deletion strains, locus YLL026W, stronger effect = lower value
  normalized growth: 0.996
S. cerevisiae deletion strains, locus YLL041C, strain sdh2, stronger effect = lower value
  normalized growth: 0.978
S. cerevisiae deletion strains, locus YLR027C, strain aat2, stronger effect = lower value
  normalized growth: 0.998
S. cerevisiae deletion strains, locus YLR039C, strain RIC1, stronger effect = lower value
  normalized growth: 1.02
S. cerevisiae deletion strains, locus YLR058C, strain SHM2, stronger effect = lower value
  normalized growth: 1.01
S. cerevisiae deletion strains, locus YLR102C, strain apc9, stronger effect = lower value
  normalized growth: 1.04
S. cerevisiae deletion strains, locus YLR113W, strain HOG1, stronger effect = lower value
  normalized growth: 1.07
S. cerevisiae deletion strains, locus YLR221C, strain rsa3, stronger effect = lower value
  normalized growth: 1.05
S. cerevisiae deletion strains, locus YLR258W, strain gsy2, stronger effect = lower value
  normalized growth: 0.995
S. cerevisiae deletion strains, locus YLR262C, strain YPT6 (second series), stronger effect = lower value
  normalized growth: 0.973
S. cerevisiae deletion strains, locus YLR262C, strain YPT6, stronger effect = lower value
  normalized growth: 1.02
S. cerevisiae deletion strains, locus YLR268W, strain sec22, stronger effect = lower value
  normalized growth: 1.07
S. cerevisiae deletion strains, locus YLR320W, strain mms22, stronger effect = lower value
  normalized growth: 1.04
S. cerevisiae deletion strains, locus YLR330W, strain CHS5, stronger effect = lower value
  normalized growth: 1.01
S. cerevisiae deletion strains, locus YLR342W, strain FKS1 (second series), stronger effect = lower value
  normalized growth: 1
S. cerevisiae deletion strains, locus YLR342W, strain FKS1, stronger effect = lower value
  normalized growth: 0.999
S. cerevisiae deletion strains, locus YLR357W, strain rsc2, stronger effect = lower value
  normalized growth: 0.982
S. cerevisiae deletion strains, locus YLR370C, strain arc18, stronger effect = lower value
  normalized growth: 0.988
S. cerevisiae deletion strains, locus YLR371W, strain rom2, stronger effect = lower value
  normalized growth: 1.02
S. cerevisiae deletion strains, locus YLR384C, strain iki3, stronger effect = lower value
  normalized growth: 0.981
S. cerevisiae deletion strains, locus YLR418C, strain cdc73, stronger effect = lower value
  normalized growth: 1.03
S. cerevisiae deletion strains, locus YML016C, strain PPZ1, stronger effect = lower value
  normalized growth: 1.01
S. cerevisiae deletion strains, locus YML032C, strain rad52, stronger effect = lower value
  normalized growth: 1.02
S. cerevisiae deletion strains, locus YML120C, strain ndi1, stronger effect = lower value
  normalized growth: 0.96
S. cerevisiae deletion strains, locus YML124C, strain tub3, stronger effect = lower value
  normalized growth: 1.02
S. cerevisiae deletion strains, locus YMR058W, strain fet3, stronger effect = lower value
  normalized growth: 0.99
S. cerevisiae deletion strains, locus YMR078C, strain ctf18, stronger effect = lower value
  normalized growth: 1.04
S. cerevisiae deletion strains, locus YMR125W, strain sto1, stronger effect = lower value
  normalized growth: 0.95
S. cerevisiae deletion strains, locus YMR129W, stronger effect = lower value
  normalized growth: 1
S. cerevisiae deletion strains, locus YMR205C, strain PFK2, stronger effect = lower value
  normalized growth: 0.966
S. cerevisiae deletion strains, locus YMR223W, strain ubp8, stronger effect = lower value
  normalized growth: 1.03
S. cerevisiae deletion strains, locus YMR231W, strain pep5, stronger effect = lower value
  normalized growth: 0.993
S. cerevisiae deletion strains, locus YMR307W, strain GAS1, stronger effect = lower value
  normalized growth: 1.08
S. cerevisiae deletion strains, locus YNL067W, strain RPL9B, stronger effect = lower value
  normalized growth: 1.01
S. cerevisiae deletion strains, locus YNL071W, strain lat1, stronger effect = lower value
  normalized growth: 0.982
S. cerevisiae deletion strains, locus YNL153C, strain GIM3, stronger effect = lower value
  normalized growth: 1.01
S. cerevisiae deletion strains, locus YNL183C, strain NPR1, stronger effect = lower value
  normalized growth: 0.982
S. cerevisiae deletion strains, locus YNL209W, strain ssb2, stronger effect = lower value
  normalized growth: 0.982
S. cerevisiae deletion strains, locus YNL233W, strain BNI4, stronger effect = lower value
  normalized growth: 1.01
S. cerevisiae deletion strains, locus YNL248C, strain rpa49, stronger effect = lower value
  normalized growth: 0.94
S. cerevisiae deletion strains, locus YNL250W, strain rad50, stronger effect = lower value
  normalized growth: 1.05
S. cerevisiae deletion strains, locus YNL271C, strain bni1, stronger effect = lower value
  normalized growth: 1.03
S. cerevisiae deletion strains, locus YNL298W, strain CLA4, stronger effect = lower value
  normalized growth: 1.05
S. cerevisiae deletion strains, locus YNL307C, strain MCK1, stronger effect = lower value
  normalized growth: 1.03
S. cerevisiae deletion strains, locus YNL322C, strain KRE1 (second series), stronger effect = lower value
  normalized growth: 0.98
S. cerevisiae deletion strains, locus YNR049C, strain mso1, stronger effect = lower value
  normalized growth: 0.981
S. cerevisiae deletion strains, locus YNR052C, strain pop2, stronger effect = lower value
  normalized growth: 1.04
S. cerevisiae deletion strains, locus YOL012C, strain htz1
  normalized growth: 1.88 [resistant] (active)
S. cerevisiae deletion strains, locus YOL147C, strain pex11, stronger effect = lower value
  normalized growth: 1.02
S. cerevisiae deletion strains, locus YOR001W, strain rrp6, stronger effect = lower value
  normalized growth: 1.01
S. cerevisiae deletion strains, locus YOR061W, strain CKA2, stronger effect = lower value
  normalized growth: 1.01
S. cerevisiae deletion strains, locus YOR069W, strain VPS5, stronger effect = lower value
  normalized growth: 1
S. cerevisiae deletion strains, locus YOR070C, strain gyp1, stronger effect = lower value
  normalized growth: 1.03
S. cerevisiae deletion strains, locus YOR080W, strain dia2, stronger effect = lower value
  normalized growth: 0.996
S. cerevisiae deletion strains, locus YOR083W, strain WHI5, stronger effect = lower value
  normalized growth: 0.979
S. cerevisiae deletion strains, locus YOR106W, strain vam3, stronger effect = lower value
  normalized growth: 0.956
S. cerevisiae deletion strains, locus YOR136W, strain idh2, stronger effect = lower value
  normalized growth: 1.03
S. cerevisiae deletion strains, locus YOR144C, strain elg1, stronger effect = lower value
  normalized growth: 1.02
S. cerevisiae deletion strains, locus YOR184W, strain ser1, stronger effect = lower value
  normalized growth: 1.03
S. cerevisiae deletion strains, locus YOR231W, strain MKK1, stronger effect = lower value
  normalized growth: 1.09
S. cerevisiae deletion strains, locus YOR265W, strain rbl2, stronger effect = lower value
  normalized growth: 0.987
S. cerevisiae deletion strains, locus YOR270C, strain vph1, stronger effect = lower value
  normalized growth: 1.01
S. cerevisiae deletion strains, locus YOR290C, strain snf2, stronger effect = lower value
  normalized growth: 0.926
S. cerevisiae deletion strains, locus YOR316C, strain cot1, stronger effect = lower value
  normalized growth: 1.02
S. cerevisiae deletion strains, locus YPL051W, strain arl3, stronger effect = lower value
  normalized growth: 1
S. cerevisiae deletion strains, locus YPL055C, strain LGE1, stronger effect = lower value
  normalized growth: 1.03
S. cerevisiae deletion strains, locus YPL078C, strain atp4, stronger effect = lower value
  normalized growth: 0.949
S. cerevisiae deletion strains, locus YPL106C, strain sse1, stronger effect = lower value
  normalized growth: 0.954
S. cerevisiae deletion strains, locus YPL240C, strain hsp82, stronger effect = lower value
  normalized growth: 0.996
S. cerevisiae deletion strains, locus YPL241C, strain CIN2, stronger effect = lower value
  normalized growth: 1
S. cerevisiae deletion strains, locus YPL256C, strain CLN2, stronger effect = lower value
  normalized growth: 1.03
S. cerevisiae deletion strains, locus YPR119W, strain clb2, stronger effect = lower value
  normalized growth: 1.02
S. cerevisiae deletion strains, locus YPR141C, strain kar3, stronger effect = lower value
  normalized growth: 1.02
S. cerevisiae deletion strains, locus YPR163C, strain tif3, stronger effect = lower value
  normalized growth: 1.03
S. cerevisiae deletion strains, locus YPR167C, strain met16, stronger effect = lower value
  normalized growth: 1.02
S. cerevisiae deletion strains, strain wtn01, stronger effect = lower value
  normalized growth: 1.03
S. cerevisiae strains, strain wild type, stronger effect = lower value
  normalized growth: 1.01
